These results are taken from PubChem BioAssay (Tox21).

The source made the active and inactive calls. Calls come from the whole dose curve; as a rule, active = well fitted curve in the direction sought with a large enough effect in the repeat runs; inconclusive = weak or mixed curves; inactive = flat fitted curve, though single readings scatter. Positions of bridges follow the written chain, without caps; N, C: chain ends. Non-standard residues stand in square brackets, D forms with d. Residues, ends and D or L forms follow the SMILES beside them. ξ: configuration not given here. *: point of attachment. d(aThr) = C[C@@H](O)[C@@H](N)C(=O)O; ξThr(3R) = C[C@@H](O)C(N)C(=O)O; X3 = CC[C@@H](C)CCCCC(=O)*; dDab = NCC[C@@H](N)C(=O)O
% is set by controls: 0 for no effect and ±100 for the full control effect.

One experiment can be described thus: qHTS assay to test for compound auto fluorescence at 535 nm (green) in HepG2 cells (AID 720675). The conditions noted are these: green autofluorescence 485/535 nm, 1 h; series mostly up to 46 µM; fluorescence, % of fluorescein control: at the top concentration.
Consider `O=C1NCCN1c1ncc([N+](=O)[O-])s1`, for which the “fluorescence, % of fluorescein control” value is -0.159% [at 18.6 µM] (inactive).

In the case of `CCC(=O)NCCC1CCc2ccc3c(c21)CCO3` (stereo unspecified), the “fluorescence, % of fluorescein control” value was 0.074% (inactive).

Take `CN1CCN(C2=Nc3ccccc3Cc3ccccc32)CC1`: the “fluorescence, % of fluorescein control” value was 0.0356% (inactive).

`CCCCCCCCCCCCCCCC(=O)O[C@@H]1CC(C)=C(/C=C/C(C)=C/C=C/C(C)=C/C=C/C=C(C)/C=C/C=C(C)/C=C/C2=C(C)C[C@@H](OC(=O)CCCCCCCCCCCCCCC)CC2(C)C)C(C)(C)C1`: the “fluorescence, % of fluorescein control” value was -0.0106% (inactive).

As for `O=C(Nc1ccc(Br)cc1)c1cc(Br)c(Br)s1`, the “fluorescence, % of fluorescein control” value is 0.0783% (inactive).

On to `Cc1ccc(S(=O)(=O)NC(=O)N[C@@H](C)Cc2ccccc2)cc1`, for which the “fluorescence, % of fluorescein control” value is -0.0582% (inactive).

Take `O=C(O)c1cc(N=Nc2ccc(O)c(C(=O)O)c2)ccc1O`: the “fluorescence, % of fluorescein control” value was -0.131% (inactive).

A short description of a further experiment: qHTS assay to test for compound auto fluorescence at 460 nm (blue) in HEK293 cells (AID 720678). The conditions noted are these: blue autofluorescence 405/460 nm; series mostly up to 46 µM; fluorescence, % of triamterene: at the top concentration. The method in brief:
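HEK293, 2,000 cells/well, 10% dialyzed FBS; attach 4-5 hr 37C; pin compound or DMSO; o/n 37C/5% CO2; fluorescence 405/460 nm; triamterene-equivalent units.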
On the technique in general: Quantitative high-throughput screening tests each substance at several concentrations.
Regarding `Cc1cc(O)c2c(c1)O[C@@]1(C)CC[C@H]3C(C)(C)CCCC34CO[C@@H]2[C@H]41` (stereo partly specified), the “fluorescence, % of triamterene” value is -0.0096% (inactive).

On to `COc1ccc(C2NC(=S)N3C(c4ccc(OC)c(OC)c4)NC(=S)N23)cc1OC` (stereo unspecified), for which the “fluorescence, % of triamterene” value was -0.0028% (inactive).

In the case of `CC(CN(C)C)CN1c2ccccc2Sc2ccc(C(F)(F)F)cc21` (stereo unspecified), the “fluorescence, % of triamterene” value is -0.0125% (inactive).

For `C[C@@H]1CCC2[C@@H](C)[C@@H](O)O[C@@H]3O[C@@]4(C)CC[C@@H]1[C@@]23OO4` (stereo partly specified), the “fluorescence, % of triamterene” value is -0.284% (inactive).

As for `CCc1ccc2c(c1)N(CC(C)CN(C)C)c1ccccc1S2` (stereo unspecified), the “fluorescence, % of triamterene” value was 0.121% (inactive).

Consider `CCCCCCCCCCCCCCCCCC[N+](C)(C)CCC[Si](OC)(OC)OC`, for which the “fluorescence, % of triamterene” value was -0.0241% (inactive).

Consider `CCOC(=O)[C@H](CS)NCCN[C@@H](CS)C(=O)OCC`, for which the “fluorescence, % of triamterene” value is 0.468% (inactive).

Take `CC1(C)S[C@@H]2[C@H](NC(=O)[C@H](NC(=O)N3CCN(S(C)(=O)=O)C3=O)c3ccccc3)C(=O)N2[C@H]1C(=O)O`: the “fluorescence, % of triamterene” value is 0.0977% (inactive).

As to `Cn1c(O)c(N=NC(N)=S)c2ccccc21`, the “fluorescence, % of triamterene” value was -0.232% (inactive).

`CC1=C[C@H](O)CC(C)(C)[C@H]1/C=C/C(C)=C/C=C/C(C)=C/C=C/C=C(C)/C=C/C=C(C)/C=C/C1=C(C)C[C@@H](O)CC1(C)C`: the “fluorescence, % of triamterene” value was 2.13% (inactive).

With `NCCC(=O)[N-][C@@H](Cc1cnc[nH]1)C(=O)O.[Zn]`, the “fluorescence, % of triamterene” value was -0.0813% (inactive).

Take `C#C[C@]1(O)CC[C@H]2[C@@H]3CCC4=CCCC[C@@H]4[C@H]3C(=C)C[C@@]21CC`: the “fluorescence, % of triamterene” value was -0.138% (inactive).

As for `C=C1C(=C/C=C2\CCC[C@]3(C)[C@@H]([C@H](C)/C=C/[C@H](C)C(C)C)CC[C@@H]23)C[C@@H](O)C[C@@H]1O`, the “fluorescence, % of triamterene” value is 0.806% (inactive).

Consider `CC(=O)[C@@]1(O)CC[C@H]2[C@@H]3C=C(Cl)C4=CC(=O)CC[C@]4(C)[C@H]3CC[C@@]21C`, for which the “fluorescence, % of triamterene” value is -0.0059% (inactive).

On to `CC[C@@H](C)CCCCC(=O)N[C@H](CCN)C(=O)N[C@@H](C(=O)N[C@H](CCN)C(=O)N[C@@H]1CCNC(=O)C([C@@H](C)O)NC(=O)[C@@H](CCN)NC(=O)[C@@H](CCN)NC(=O)[C@@H](CC(C)C)NC(=O)[C@@H](Cc2ccccc2)NC(=O)[C@@H](CCN)NC1=O)[C@@H](C)O` (stereo partly drawn) (X3-[dDab][d(aThr)][dDab][dDab][dDab][dF][dL][dDab][dDab][ξThr(3R)]; lactam 4-C), for which the “fluorescence, % of triamterene” value was -0.0246% (inactive).

As to `COc1ccccc1N1CCN(CCCC(=O)c2ccc(F)cc2)CC1`, the “fluorescence, % of triamterene” value is -0.19% (inactive).

For the molecule `CCC(=O)Oc1ccc2c(c1)CC[C@@H]1[C@@H]2CC[C@]2(C)[C@@H](OC(=O)CC)CC[C@@H]12`, the “fluorescence, % of triamterene” value was 0.404% (inactive).

Regarding `CC(=O)Oc1cc(C)c(OC(C)=O)c2ccccc12`, the “fluorescence, % of triamterene” value is 9.12% (inactive).

Consider `CC(C)(C)NC(=O)[C@H]1CC[C@H]2[C@@H]3CC=C4C=C(C(=O)O)CC[C@]4(C)[C@H]3CC[C@]12C`, for which the “fluorescence, % of triamterene” value is 0.664% (inactive).

With `Clc1ccc(COC(Cn2ccnc2)c2ccc(Cl)cc2Cl)c(Cl)c1` (stereo unspecified), the “fluorescence, % of triamterene” value is 0.0225% [at 18.6 µM] (inactive).

Regarding `CCCCC[C@H](O)/C=C/[C@H]1[C@H](O)CC(=O)[C@@H]1CCCCCCC(=O)O`, the “fluorescence, % of triamterene” value is 0.154% [at 18.6 µM] (inactive).

For the molecule `CCOC(=O)C1=C(COCCN)NC(C)=C(C(=O)OC)C1c1ccccc1Cl` (stereo unspecified), the “fluorescence, % of triamterene” value was 5.56% (inactive).

On to `CN1CCN(CCCN2c3ccccc3Sc3ccccc32)CC1`, for which the “fluorescence, % of triamterene” value was 0.0298% (inactive).

In the case of `CN[C@@H]1[C@@H](O)[C@@H](O[C@@H]2[C@@H](O)[C@H](OC3OC(CN)=CCC3N)[C@@H](N)C[C@H]2N)OC[C@]1(C)O` (stereo partly specified), the “fluorescence, % of triamterene” value is 0.0636% [at 18.6 µM] (inactive).

As for `CCC[C@@H]1C[C@@H](C(=O)N[C@@H]([C@H]2O[C@H](SC)[C@H](O)[C@@H](O)[C@H]2O)[C@H](C)Cl)N(C)C1`, the “fluorescence, % of triamterene” value was 0.0721% (inactive).

Regarding `CCC[C@@]1(CCc2ccccc2)CC(O)=C([C@H](CC)c2cccc(NS(=O)(=O)c3ccc(C(F)(F)F)cn3)c2)C(=O)O1`, the “fluorescence, % of triamterene” value is -0.26% (inactive).

Take `CCCCCCC(=O)O[C@H]1CC[C@H]2[C@@H]3CCc4cc(O)ccc4[C@H]3CC[C@]12C`: the “fluorescence, % of triamterene” value was -0.0234% (inactive).

For `CCC(=O)OCC(=O)[C@@]1(OC(=O)CC)[C@@H](C)C[C@H]2[C@@H]3CCC4=CC(=O)C=C[C@]4(C)[C@@]3(F)[C@@H](O)C[C@@]21C`, the “fluorescence, % of triamterene” value was 0.11% (inactive).

Consider `CCCC1([C@H](O)C/C=C/[C@H]2[C@H](O)CC(=O)[C@@H]2CCCCCCC(=O)OC)CCC1`, for which the “fluorescence, % of triamterene” value is -0.0044% (inactive).

`C=C1C(=C/C=C2\CCC[C@]3(C)[C@@H]([C@H](C)CCCC(C)(C)O)CC[C@@H]23)C[C@@H](O)C[C@@H]1O`: the “fluorescence, % of triamterene” value is 0.768% (inactive).

In the case of `CC[C@]1(O)CC2CN(CCc3c([nH]c4ccccc34)[C@@](C(=O)OC)(c3cc4c(cc3OC)N(C)[C@H]3[C@@](O)(C(N)=O)[C@H](O)[C@]5(CC)C=CCN6CC[C@]43[C@@H]65)C2)C1` (stereo partly specified), the “fluorescence, % of triamterene” value was 0.0845% (inactive).

For `CCC(=O)NS(=O)(=O)c1ccc(-c2c(-c3ccccc3)noc2C)cc1`, the “fluorescence, % of triamterene” value was 0.0333% (inactive).

As for `O=C1NCCN1c1ncc([N+](=O)[O-])s1`, the “fluorescence, % of triamterene” value is -0.0673% [at 18.6 µM] (inactive).

Turning to `CCC(=O)NCCC1CCc2ccc3c(c21)CCO3` (stereo unspecified), the “fluorescence, % of triamterene” value is 0.0019% (inactive).

In the case of `CN1CCN(C2=Nc3ccccc3Cc3ccccc32)CC1`, the “fluorescence, % of triamterene” value is 0.0161% (inactive).

`CCCCCCCCCCCCCCCC(=O)O[C@@H]1CC(C)=C(/C=C/C(C)=C/C=C/C(C)=C/C=C/C=C(C)/C=C/C=C(C)/C=C/C2=C(C)C[C@@H](OC(=O)CCCCCCCCCCCCCCC)CC2(C)C)C(C)(C)C1`: the “fluorescence, % of triamterene” value is 0.401% (inactive).

Consider `O=C(Nc1ccc(Br)cc1)c1cc(Br)c(Br)s1`, for which the “fluorescence, % of triamterene” value was 0.0738% (inactive).

Take `Cc1ccc(S(=O)(=O)NC(=O)N[C@@H](C)Cc2ccccc2)cc1`: the “fluorescence, % of triamterene” value is -0.0002% (inactive).

Regarding `O=C(O)c1cc(N=Nc2ccc(O)c(C(=O)O)c2)ccc1O`, the “fluorescence, % of triamterene” value was -0.406% (inactive).
